Compounds without any hit were thinned out: in the full panel of roughly 83,000, 20% have a hit.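 Results are percent growth after 48 hours of single-concentration exposure. 100 means growth as in untreated cells, lower positive values show inhibition; negative values down to -100 show cell death.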 Active and inactive are the calls of the source.
System: NCI-H460 lung
Assay: NCI-60 one-dose screen, 48 h (100 = growth as untreated, 0 = no growth, -100 = all killed)
Details: 10 µM unless noted
Method: Growth inhibition of the NCI-H460 human Non-Small Cell Lung tumor cell line is measured as a screen for anti-cancer activity. Cells are grown in 96 well plates and exposed to the test compound for 48 hours. Compounds are tested at a single concentration, which is 10^-5 M for most compounds. The reported endpoint is percent growth (GI% or GIPRCNT), where numbers from 0 - 100% represent growth inhibition, and numbers from -100% - 0 represent cell death. For example, a value of 40 represents 60% growth inhibition. A value of 0 means no net growth occurred over the course of the experiment. A value of -40 indicates 40% of cells at the beginning of the experiment died by the end of the experiment. A value of -100 means all cells are dead at the end of the experiment.
NCI-60 Human Tumor Cell Lines Screen was performed using the standard one-dose NCI protocol, which is described in more detail at https://dtp.cancer.gov/discovery_development/nci-60/default.htm.
Compounds with GIPRCNT values below 10 were considered active. Activity score was based on GIPRCNT using the following formula: […]
Score is 0 for GIPRCNT values of 100 or above, 50 for GIPRCNT values of 0, and 100 for GIPRCNT values of -100.

| SMILES | growth |
| --- | --- |
| Cn1cc(-c2nnc(-c3cn(C)c4ncc(Br)cc34)s2)c2cc(Br)ccc21 | 99.4% (inactive) |
| O=C(Nc1cccnc1)c1ccc2ccc3ccc(C(=O)Nc4cccnc4)nc3c2n1 | 1.69% (active) |
| CCN(CC)CCCC(C)Nc1ccnc2cc(Cl)c(SCc3ccccc3)cc12 (stereo not given) | -54.9% (active) |
| COc1ccc2c(c1)C(C)Cc1c(ncnc1-n1cnc3ccccc31)N2C (stereo not given) | 11.8% (inactive) |
| Cc1c(Cn2cc(COc3ccc(Br)cc3)nn2)c(C)c(Cn2cc(COc3ccc(Br)cc3)nn2)c(C)c1Cn1cc(COc2ccc(Br)cc2)nn1 | 102% (inactive) |
| O=C(Nc1cc(-c2cccnc2)nc(NCCCN2CCOCC2)n1)c1cc(Br)cc(C(F)(F)F)c1 | 56% (inactive) |
| O=C(N=c1n(-c2ccccc2)nc2n1CCN2C1=NCCN1C(=O)c1ccc(Cl)cc1)c1ccc(Cl)cc1 | 60.6% (inactive) |
| Cn1cc(-c2noc(-c3cn(C)c4ncc(F)cc34)n2)c2cc(Br)ccc21 | 22.8% (inactive) |
| CCOC(=O)n1cc(C2=C(c3ccc(OC)c(OC)c3)COC2=O)c2ccccc21 | 8.64% (active) |
| O=C1Nc2ccccc2/C1=C/C(=O)c1ccc(N2CCCC2)cc1 | 9.75% (active) |
| C=C(C)[C@@H]1CC[C@]2(C)[C@H](CC[C@@H]3[C@@H]([C@@](C)(O)CCC=C(C)C)CC[C@]32C)[C@@]1(C)CCC(=O)O | -34.9% [100 µM] (active) |
| CCCCCn1sc(=O)n(Cc2ccc(CNC(=O)OCc3ccc4cccc(O)c4n3)cc2)c1=O | 6.42% (active) |
| C[C@H]1[C@H](C)CC[C@]2(C(=O)N3CCN(C)CC3)CC[C@]3(C)C(=CC[C@@H]4[C@@]5(C)C/C(=C/c6ccco6)C(=O)C(C)(C)[C@@H]5CC[C@]43C)[C@H]12 | 6.22% [100 µM] (active) |
| O=c1cc(-c2ccccc2)oc2cc(OCc3cn(Cc4ccc(F)cc4)nn3)cc(O)c12 | 71.4% [100 µM] (inactive) |
| CCOC(=O)c1nc2c3ccccc3ccn2c1C(=O)OC | 103% (inactive) |
| CC(C)CSc1ncnc2nc[nH]c12 | 96.9% (inactive) |
| O=[N+]([O-])c1cc([N+](=O)[O-])c(C(F)(F)F)cc1NN=C(c1ccc(O)cc1)c1ccc(O)cc1 | -37.8% (active) |
| CC(C)OC(=O)Nc1cc(F)ccc1F | 106% (inactive) |
| O=C(Nc1cccc2ccccc12)c1cc2ccccc2cc1O | 7.16% (active) |
| CCOc1ccc2sc(NS(=O)(=O)c3ccc(N)cc3)nc2c1 | 104% (inactive) |

| SMILES | growth |
| --- | --- |
| CC1Cc2c(Cl)ncnc2N(C)c2ccc(O)cc21 (stereo not given) | 84.3% (inactive) |
| Cc1ncc(C(=O)Nc2ccc(CN3CCN(C)CC3)c(C(F)(F)F)c2)cc1C#Cc1c(N)ncc2ccc(C#N)cc12 | 43.4% (inactive) |
| COc1cc(C)cc2oc3oc(=N)c(C(=O)c4ccccc4)cc3c(=O)c12 | 105% (inactive) |
| O=c1[nH]c2cc(Cl)c(Cl)cc2n2cc3ncccc3c12 | 62.8% (inactive) |
| Nc1ccc2c(c1)Cc1cc(NC(=O)C(F)(F)F)ccc1-2 | 97.8% (inactive) |
| O=C(O)CSCc1nnc2n(Cc3ccccc3)c(=O)c3c4c(sc3n12)CCCC4 | 111% (inactive) |
| COc1cc(-c2cc(-c3ccc(Nc4ncnc5cc(Cl)ccc45)cc3)nc(N3CCCCC3)n2)cc(OC)c1OC | 94.7% (inactive) |
| CCOc1ccc(S(=O)(=O)Nc2ccc3c(c2)N(S(=O)(=O)CC)CCC3)cc1 | 52.6% (inactive) |
| CC(C)C1=NOC(=O)C1=Cc1cn(-c2ccccc2)nc1-c1ccc(Cl)cc1 | 85.3% (inactive) |
| Nc1nc(Nc2ccccc2)c2ncn(Cc3cc4c(cc3Br)OCO4)c2n1 | 5.33% (active) |
| CN(C)c1ccc(-c2ccc(-c3ccc(C(=N)N)cc3)s2)cc1 | -71.1% (active) |
| CC[C@]12C=CCN3CC[C@@]4(c5ccc(OC)cc5N(C)[C@H]4[C@@](O)(C(=O)OC)[C@@H]1OC(=O)CCC(=O)N[C@H](Cc1c[nH]c4ccccc14)C(=O)OC)[C@@H]32 | -65.7% [100 µM] (active) |
| CN(Cc1cccc(C(F)(F)F)c1)C(=O)[C@@H](CC(=O)N1CCC(N2CCCCC2)CC1)N1C(=O)[C@@H](N2C(=O)OC[C@@H]2c2ccccc2)[C@H]1/C=C/c1ccccc1 | 89% (inactive) |
| CC(C)c1ccc(C(=O)Nc2sc3c(c2C#N)CCC(=O)C3)cc1 | 3.31% (active) |
| c1ccc(-c2n[nH]c(-c3ccccn3)n2)nc1 | 106% (inactive) |
| CCOC(=O)c1nn(C2CCCCO2)c2ccc(NC(=O)Cn3nnc4ccccc43)cc12 (stereo not given) | 100% (inactive) |
| O=C(CSc1nccc(Nc2ccc(S(=O)(=O)Nc3ccccn3)cc2)n1)c1ccc(Cl)cc1 | 104% (inactive) |
| C[N+](C)(C)c1ncnc2[n-]cnc12 | 100% (inactive) |
| O=c1cc(-c2ccccc2)oc2c(O)c(O)ccc12 | 17.3% (inactive) |
| C=C(C)[C@@H]1CC[C@]2(C)[C@H](CC=C3[C@@H]4[C@@H](C)[C@H](C)CC[C@]4(C(N)=O)CC[C@]32C)[C@@]1(C)CCC#N | -38.4% [100 µM] (active) |

— PubChem BioAssay (NCI)
